# Assay results from PubChem BioAssay (NCATS).
# Records with an inconclusive call do not appear. The source made the active and inactive calls. The call rests on the fitted dose curve; in most records, active means well fitted cell-killing curve with a large enough effect; inconclusive means small, poorly fitted or top-dose-only effect, or effect the other way; inactive means no such curve, though single readings can be large or run the other way.
# Test: Quantitative highthroughput screen to assess conditional lethalithy of SEM cells grown in Human Plasma-Like Medium with dialyzed fetal bovine serum (HPLM+ds) (AID 1963882); further: nearly all actives have a fitted effect of over 35% in size
# Conditions: SEM B-ALL cells in HPLM+ds, CellTiter-Glo viability, 48 h; series mostly up to 45.8 µM
# In short: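 Each medium arm—HPLM with 10% dialyzed FBS, or RPMI1640 with 5 mM glucose and 10% untreated or dialyzed FBS—was screened against an 11-point, 3-fold compound titration for 48 h at 37 °C, with CellTiter-Glo luminescence as endpoint.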
# Potency means the concentration at half of the fitted maximal effect.
row,SMILES,Potency
1,Cn1c(=O)n(-c2ccc(C(C)(C)C#N)cc2)c2c3cc(-c4cnc5ccccc5c4)ccc3ncc21,235 nM (active)
2,CCN(CC)Cc1ccc2cc(COC(=O)Nc3ccc(C(=O)NO)cc3)ccc2c1,1660 nM (active)
3,CCCCCCCCCCCCc1ccc(S(=O)(=O)Nc2nncs2)cc1,inactive
4,O=C(Nc1cn[nH]c1-c1nc2ccc(CN3CCOCC3)cc2[nH]1)NC1CC1,83.3 nM (active)
5,Cc1ccc2nc(NCCN)c3ncc(C)n3c2c1,11800 nM (active)
6,COc1cc(C)c(Sc2cnc(NC(=O)c3ccc(CNC(C)C(C)(C)C)cc3)s2)cc1C(=O)N1CCN(C(C)=O)CC1 (centres undefined),4180 nM (active)
7,C[C@@H]1C[C@H]2[C@@H]3CCC4=CC(=O)C=C[C@]4(C)[C@@]3(Cl)[C@@H](O)C[C@]2(C)[C@@]1(OC(=O)c1ccco1)C(=O)CCl,inactive
8,COCCNCCCn1c(C(=O)CF)c(-c2ccc(C)cc2)c2c(N)ncnc21,11800 nM (active)
9,CC(C)(C)C(=O)OCOP(=O)(COCCn1cnc2c(N)ncnc21)OCOC(=O)C(C)(C)C,469 nM (active)
10,C=CC(=O)Nc1cccc(Oc2nc(Nc3ccc(N4CCN(C)CC4)cc3)ncc2Cl)c1,2350 nM (active)
11,O=C(c1ccc(F)cc1)C1CCN(CCn2c(=O)[nH]c3ccccc3c2=O)CC1,inactive
12,NS(=O)(=O)c1ccc(Nc2nc(OCC3CCCCC3)c3[nH]cnc3n2)cc1,469 nM (active)
13,Cc1cnc(NC(=O)Nc2cc(Br)c(C)cc2OC[C@@H]2CNCCO2)cn1,526 nM (active)
14,NCCc1ccc(O)c(O)c1,18700 nM (active)
15,COc1cc2ncnc(-n3nc(-c4ccccn4)nc3N)c2cc1OC,5260 nM (active)
16,CCN(CCO)CCCOc1ccc2c(Nc3cc(CC(=O)Nc4cccc(F)c4)[nH]n3)ncnc2c1,296 nM (active)
17,Clc1ccccc1C(c1ccccc1)(c1ccccc1)n1ccnc1,inactive
18,Cc1ccc(C(=O)c2cc(O)c(O)c([N+](=O)[O-])c2)cc1,inactive
19,CCOC(=O)[C@@H](N)CCC(=O)N[C@@H](CSCc1ccccc1)C(=O)N[C@@H](C(=O)OCC)c1ccccc1,inactive
20,CC(C)(C)c1cc(C(C)(C)C)c(NC(=O)c2c[nH]c3ccccc3c2=O)cc1O,inactive
21,NC(=O)NO,3720 nM (active)
22,Nc1ccccc1NC(=O)c1ccc(CNC(=O)OCc2cccnc2)cc1,833 nM (active)
23,COc1cccc(OC)c1-c1cc(C(=O)NC2(C(=O)O)C3CC4CC(C3)CC2C4)nn1-c1ccnc2cc(Cl)ccc12 (centres undefined),inactive
24,Cc1cn(CCN2CCN(c3ccccc3-c3cc(C#N)cc(C(=O)NCCCN4CCCC4)c3)CC2)c2ccccc12,6600 nM (active)
25,CCCCCN(CCC12CC3CC(CC(C3)C1)C2)C(=O)NCCCc1ccncc1,inactive
26,Nc1c2c(nc3ccccc13)CCCC2,inactive
27,NS(=O)(=O)c1cccc2c1C(=O)c1cccc(O)c1C2=O,6620 nM (active)
28,O=S(=O)(O)CCS,inactive
29,CCN(c1ccccc1)c1cc(NC)[n+](C)c(C)n1,inactive
